Source: PubChem BioAssay (Tox21)
Records with an inconclusive call do not appear. Where a call stands in place of a potency, no number is given. Unmarked numbers belong to inactive results. Calls of active or inactive are those of the source. The call rests on the fitted dose curve; in most records, active means well fitted cell-killing curve with a large enough effect in the repeat runs; inconclusive means weak or mixed curves, or effect the other way; inactive means flat fitted curve, though single readings scatter.

Experiments:
[1] = cAMP Responsive Elements (CRE) small molecule antagonists, cell-based qHTS assay: qHTS cell viability counter screen (AID 2060913); further: nearly all actives have a fitted effect of over 40% in size
Procedure, shortened: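 Cytotoxicity read in the same wells as the CRE-bla HEK293T antagonist assay: after 3 h compound with 0.25 uM NKH477 final and 2 h beta-lactamase substrate, CellTiter-Glo luminescence measured.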

[2] = cAMP Responsive Elements (CRE) small molecule agonists, cell-based qHTS assay: qHTS cell viability counter screen (AID 2060914); further: nearly all actives have a fitted effect of over 50% in size
Procedure, shortened: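 Cytotoxicity was measured as ATP luminescence (CellTiter-Glo, 30 min at room temperature) in the same wells as the CRE-bla FRET read-out. HEK293T CRE-bla cells had 3 h compound exposure at 37C/5% CO2.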

Compound	Potency [1]	Potency [2]	viability change, negative = cytotoxic [1]	activity change, negative = cytotoxicity [2]
O=c1cc(CO)occ1O	inactive	inactive		
c1ccc2[nH]cnc2c1	inactive	inactive		
CC(C)CCCCCCOC(=O)c1ccc(C(=O)OCCCCCCC(C)C)c(C(=O)OCCCCCCC(C)C)c1	inactive	inactive		
OC1OC[C@@H](O)[C@H](O)[C@H]1O (stereo not given in full)	inactive	inactive		
CCCCCCCC/C=C\CCCCCCCCCCCC(=O)O	inactive	inactive		
CCCOC(=O)c1ccccc1	inactive	inactive		
O=C(O)/C=C/c1ccc(O)c(O)c1	inactive	inactive		
O=S(=O)(O)c1cc(O)ccc1O	inactive	inactive		
CC(C)[C@@H]1CC[C@@H](C)C[C@H]1O	inactive	inactive		
Clc1cc(Cl)nc(Cl)n1	inactive	inactive		
ClCCOCCOCCCl	inactive	inactive		
CCCCOc1ccc(CC(=O)NO)cc1	inactive	inactive		
COc1cc(C(=O)OCCCN2CCCN(CCCOC(=O)c3cc(OC)c(OC)c(OC)c3)CC2)cc(OC)c1OC	inactive	inactive		
C=CCN1C[C@H](C(=O)N(CCCN(C)C)C(=O)NCC)C[C@@H]2c3cccc4[nH]cc(c34)C[C@H]21	inactive	inactive		
Cc1ncc(COP(=O)(O)O)c(C=O)c1O	inactive	inactive		
Cc1ccc(C=O)cc1C	inactive	inactive		
CO/N=C(/C(=O)N[C@@H]1C(=O)N2C(C(=O)O)=C(Cn3nnc(C)n3)CS[C@H]12)c1csc(N)n1	inactive	inactive		
O=CO			-5.83% [at 8.39 µM]	-4.64% [at 8.39 µM]
Cc1c(C(C)C)c(=O)n(-c2ccccc2)n1C	inactive	inactive		
C=CC(=O)OCCOC(=O)C=C	inactive	inactive		
CCOC(=O)c1ccc(O)c(O)c1	inactive	inactive		
Cc1c(C(=O)NN2CCCCC2)nn(-c2ccc(Cl)cc2Cl)c1-c1ccc(Cl)cc1	inactive	inactive		
Cc1ccc2oc(=O)ccc2c1	inactive	inactive		
CCC=CC#N	inactive	inactive		
OCC(O)CS (stereo not given)	inactive	inactive		
CCc1nccnc1C	inactive	inactive		
O=C1OC(=O)C2CC=CCC12 (stereo not given)	inactive	inactive		
Cc1cn[nH]c1	inactive	inactive		

Compound	Potency [1]	Potency [2]	viability change, negative = cytotoxic [1]	activity change, negative = cytotoxicity [2]
CCN(C(=O)N(CC)c1ccccc1)c1ccccc1	inactive	inactive		
CCCCCCCCS	inactive	inactive		
COc1ccc(N=Nc2cc(C)c(N=Nc3ccc(S(=O)(=O)O)cc3)cc2OC)cc1	inactive	inactive		
c1ccc2cnccc2c1	inactive	inactive		
CC(=O)OC/C=C(\C)CCC=C(C)C	inactive	inactive		
NCc1ccccc1	inactive	inactive		
C=C(CC(=O)O)C(=O)O	inactive	inactive		
CC1(C)[C@@H](OC(=O)CCC(=O)O)CC[C@]2(C)[C@H]3C(=O)C=C4[C@@H]5C[C@@](C)(C(=O)O)CC[C@]5(C)CC[C@@]4(C)[C@]3(C)CC[C@@H]12	inactive	inactive		
O=C(c1ccccc1)c1ccccc1	inactive	inactive		
CS(C)=O	inactive	inactive		
C=CC[N+]1([C@H]2C[C@H]3[C@@H]4CC[C@H]5C[C@H](OC(C)=O)[C@@H](N6CCCCC6)C[C@]5(C)[C@H]4CC[C@]3(C)[C@H]2OC(=O)CC)CCCCC1	inactive	inactive		
Cc1ccc(=O)n(-c2ccccc2)c1	inactive	inactive		
CC(C)OB(OC(C)C)OC(C)C	inactive	inactive		
OC1CCCC1	inactive	inactive		
CC1=CC[C@@H](C(C)(C)O)CC1	inactive	inactive		
CCOC(=O)N1CCC(Nc2ccc(Cl)cc2N)CC1	inactive	inactive		
CCOC=C(C(=O)OCC)C(=O)OCC	inactive	inactive		
CCCCCCCCC(=O)OCC	inactive	inactive		
C[C@]12CCC(=O)C=C1CC[C@@H]1[C@@H]2[C@@H](O)C[C@@]2(C)[C@H]1CC[C@]2(O)C(=O)COC(=O)CCC(=O)O	inactive	inactive		
N#CCCOCCOCCC#N	inactive	inactive		
C=C1[C@H]2CC[C@@H]3[C@H]2C(C)(C)CCC[C@]13C	inactive	inactive		
C[Si](C)(CCCN)O[Si](C)(C)CCCN	inactive	inactive		
COCCOCCOCCOC	inactive	inactive		
CCCOC(=O)NCCCN(C)C	inactive	inactive		
c1ccc2c(c1)ccc1ncccc12	inactive	inactive		
C=CC(C)(CCC=C(C)C)OC(C)=O (stereo not given)	inactive	inactive		
CC/C(C)=N/O	inactive	inactive		
